The source of these data is PubChem BioAssay (NCI).

Compounds without any hit were thinned out: in the full panel of roughly 79,000, 15% have a hit. Unmarked numbers belong to inactive results. Calls of active or inactive are those of the source. No stated cut-off is given here; in the data, active means growth inhibition above about 70%; inactive means the rest.

One assay can be described thus: NCI Yeast Anticancer Drug Screen. Data for the mec2-1 strain (AID 157). The note with it: S. cerevisiae mec2-1 strain, at 50.0 µM, hits give high values. In a few lines:
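Strain: mec2-1 (DNA repair/cell cycle alteration). Compound exposure, then growth measured; inhibition expressed relative to vehicle.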
On to `CCCC(C)(COC(N)=O)COC(=O)NC1CC1` (stereo not given), for which the growth inhibition is 0.05%.
Same read-out and setting: the result for `O=C(O)C(CSC(c1ccccc1)c1ccccc1)NC(=O)C(c1ccccc1)c1ccccc1` (stereo not given) reads 83.3% (active); that for `CC1=CC2CC(C)=C(CC[C@]3(C)CC[C@H]([C@@H](C)C(=O)O)OO3)C(C)(C)C2CC1` (stereo not given in full), 93.8% (active); that for `O=[N+]([O-])/C=C/c1c(Cl)cccc1Cl`, 99.2% (active).
The same measure, in the same setting: the result for `O=[n+]1c2ccccc2n([O-])c2ccccc21.[Cl][Cu][Cl]` reads 99% (active).
On the same count and under the same terms, the result for `CC(=O)C(CN1CCOCC1)C(c1ccccc1)c1c(O)c2ccccc2oc1=O` (stereo not given) reads -12.3%.
Take `CC(C)c1oc(=O)cc2c1C(O)C1OC(=O)C3(C)C(O)C4OC4C2(C)C13` (stereo not given): the growth inhibition is -10.8%.
Take `C#CCN1C(=O)N(CC#C)C(=O)C(CC#C)(C(CC=C)c2ccccc2)C1=O` (stereo not given): the growth inhibition was 26.6%.
Still for that read-out and setting: the value for `COC(=O)C1c2c(C)cc3n2C(C=CC3)C1C(=O)OC` (stereo not given) was 19.1%; that for `[Cl][Hg][c]1ccc(Cl)s1` was 99.2% (active).
On the same count and under the same terms, the value for `N#CC(Cl)(Cl)CCl` was 13.2%; that for `O=C1CCC(=O)N1SC(Cl)(Cl)Cl` was 99.7% (active); that for `CCCC(=O)O.CCCC(=O)O.CCCC(=O)O.CCCC(=O)O.[Rh].[Rh]` was 48.5%.
Still for that read-out and setting: the result for `CC(CCC/C=C/CCCN(C)C(=N)N)CC(C)C1OC(=O)C(C)C(O)/C=C/C(C)C(O)C(C)C(O)C(C)C(O)CCCC(O)CC2(O)OC(CC(OC(=O)CC(=O)O)CC(O)CC(O)C(C)C(O)/C=C/C=C/C1C)CC(O)C2O` (stereo not given) reads 94.1% (active); that for `OC(CN(CCCl)CCCl)C(O)C(O)C(O)CN(CCCl)CCCl` (stereo not given), 24%.
With `O=[N+]([O-])c1ccc(CS(=O)(=O)C(Cl)Cl)o1`, the growth inhibition was 59.5%.
Regarding `CC(C)c1cc([N+](=O)[O-])cc([N+](=O)[O-])c1O`, the growth inhibition is 62.1%.
For the compound `O=P(c1cccc(C(F)(F)F)c1)(c1cccc(C(F)(F)F)c1)c1cccc(C(F)(F)F)c1.O=P(c1cccc(C(F)(F)F)c1)(c1cccc(C(F)(F)F)c1)c1cccc(C(F)(F)F)c1.[Cl][Sn]([Cl])([Cl])[Cl]`, the growth inhibition was 18.5%.
Turning to `COc1cc(N(CC(C)Br)CC(C)Br)ccc1N=Nc1ccccc1C(=O)O` (stereo not given), the growth inhibition is 29.1%.
In the case of `C(=P(c1ccccc1)(c1ccccc1)c1ccccc1)[P+](c1ccccc1)(c1ccccc1)c1ccccc1.[Cl][Fe]([Cl])([Cl])[Br]`, the growth inhibition is 99.5% (active).
Regarding `COc1ccc2c(c1)CCC(N1CCCC(=O)C1)C2` (stereo not given), the growth inhibition is 24.4%.
Still for that read-out and setting: the value for `C1CCNCC1.O=C([CH-]C(=O)C(F)(F)F)c1ccc2c(c1)C(=O)c1ccccc1-2.O=C([CH-]C(=O)C(F)(F)F)c1ccc2c(c1)C(=O)c1ccccc1-2.O=C([CH-]C(=O)C(F)(F)F)c1ccc2c(c1)C(=O)c1ccccc1-2.O=C([CH-]C(=O)C(F)(F)F)c1ccc2c(c1)C(=O)c1ccccc1-2.[Eu+3]` was 20.2%; that for `O=C1C(=O)C(Br)(Br)C(Br)=C1Br` was 88.2% (active); that for `CN(C)C(=S)Nc1nnc(NC23CC4CC(CC(C4)C2)C3)s1` was 96.2% (active).
Same read-out and setting: the value for `C[CH2][Hg]` was 99.5% (active).
The same measure, in the same setting: the value for `c1cc2n[pH]nc2cn1` (stereo not given) was 11.2%; that for `CCC[CH2][Sn]1([CH2]CCC)[O]CC(Cc2ccccc2)[O]1` (stereo not given) was 90.2% (active).
Regarding `Clc1ccccc1C#[C][Hg][C]#Cc1ccccc1Cl`, the growth inhibition is 5.95%.
Same read-out and setting: the result for `CC12CCC3C(CC=C4CC(SC(=N)N)CCC43C)C1CCC2=O` (stereo not given) reads 48.3%.
Take `COc1ccccc1/C=C/[N+](=O)[O-]`: the growth inhibition is 99.7% (active).
The same measure, in the same setting: the result for `ClC(CN1CCCCC1)C(Cl)c1ccccc1` (stereo not given) reads 4.8%; that for `CCC[CH2][Sn]1([CH2]CCC)[O]CC(CN2CCCCC2)[O]1` (stereo not given), 85.4% (active).
Same read-out and setting: the result for `COC1OC(CO)C(O)C(O)[CH]1[Hg][Cl]` (stereo not given) reads 99% (active); that for `ClC1=C(Cl)C2(Cl)C(Cl)CC1(Cl)C2(Cl)Cl` (stereo not given), 40.5%; that for `[Hg][c]1ccccc1`, 99.7% (active).
The same measure, in the same setting: the value for `O=[N+]([O-])c1cccc(SC(Cl)(Cl)Cl)c1` was 99.5% (active); that for `CC1=C(O)C(=O)C=C2C1=CC=C1[C@@]2(C)CC[C@@]2(C)[C@@H]3C[C@](C)(C(=O)O)CC[C@]3(C)CC[C@]12C` was 93.5% (active).
On to `CCC[CH2][Sn]1([CH2]CCC)[O]C2C(O)OC(CO)C(O)C2[O]1` (stereo not given), for which the growth inhibition is 99.3% (active).
Same read-out and setting: the result for `O=[As]c1ccccc1O` (stereo not given) reads 98.1% (active).
Consider `CC[PH+](CC)CC.[Cl][Au]`, for which the growth inhibition was 91.4% (active).

The nature of another assay: NCI Yeast Anticancer Drug Screen. Data for the sgs1 mgt1 strain (AID 161).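 Further: 0% = growth of cultures given vehicle only.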 The conditions noted are these: S. cerevisiae sgs1 mgt1 strain, at 5.0 µM (retest, dose inferred, filed as 0.5), hits give high values. In a few lines: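 Mutant yeast exposed to compound; growth scored against vehicle-only wells.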
Take `CCCC(C)(COC(N)=O)COC(=O)NC1CC1` (stereo not given): the growth inhibition was -8%.
On the same count and under the same terms, the result for `O=C(O)C(CSC(c1ccccc1)c1ccccc1)NC(=O)C(c1ccccc1)c1ccccc1` (stereo not given) reads 11%; that for `CC1=CC2CC(C)=C(CC[C@]3(C)CC[C@H]([C@@H](C)C(=O)O)OO3)C(C)(C)C2CC1` (stereo not given in full), 69%; that for `O=[N+]([O-])/C=C/c1c(Cl)cccc1Cl`, 99% (active).
Still for that read-out and setting: the result for `O=[n+]1c2ccccc2n([O-])c2ccccc21.[Cl][Cu][Cl]` reads 36%; that for `CC(=O)C(CN1CCOCC1)C(c1ccccc1)c1c(O)c2ccccc2oc1=O` (stereo not given), 3%.
Still for that read-out and setting: the value for `CC(C)c1oc(=O)cc2c1C(O)C1OC(=O)C3(C)C(O)C4OC4C2(C)C13` (stereo not given) was 10%; that for `C#CCN1C(=O)N(CC#C)C(=O)C(CC#C)(C(CC=C)c2ccccc2)C1=O` (stereo not given) was -1%; that for `COC(=O)C1c2c(C)cc3n2C(C=CC3)C1C(=O)OC` (stereo not given) was -6%.
`[Cl][Hg][c]1ccc(Cl)s1`: the growth inhibition is 100% (active).
With `N#CC(Cl)(Cl)CCl`, the growth inhibition was 4%.
On the same count and under the same terms, the value for `O=C1CCC(=O)N1SC(Cl)(Cl)Cl` was 7%.
Same read-out and setting: the result for `CCCC(=O)O.CCCC(=O)O.CCCC(=O)O.CCCC(=O)O.[Rh].[Rh]` reads 28%; that for `CC(CCC/C=C/CCCN(C)C(=N)N)CC(C)C1OC(=O)C(C)C(O)/C=C/C(C)C(O)C(C)C(O)C(C)C(O)CCCC(O)CC2(O)OC(CC(OC(=O)CC(=O)O)CC(O)CC(O)C(C)C(O)/C=C/C=C/C1C)CC(O)C2O` (stereo not given), 6%.
In the case of `OC(CN(CCCl)CCCl)C(O)C(O)C(O)CN(CCCl)CCCl` (stereo not given), the growth inhibition is -4%.
In the case of `O=[N+]([O-])c1ccc(CS(=O)(=O)C(Cl)Cl)o1`, the growth inhibition is 3%.
Still for that read-out and setting: the value for `CC(C)c1cc([N+](=O)[O-])cc([N+](=O)[O-])c1O` was 1%.
Same read-out and setting: the value for `O=P(c1cccc(C(F)(F)F)c1)(c1cccc(C(F)(F)F)c1)c1cccc(C(F)(F)F)c1.O=P(c1cccc(C(F)(F)F)c1)(c1cccc(C(F)(F)F)c1)c1cccc(C(F)(F)F)c1.[Cl][Sn]([Cl])([Cl])[Cl]` was 3%; that for `COc1cc(N(CC(C)Br)CC(C)Br)ccc1N=Nc1ccccc1C(=O)O` (stereo not given) was 54%.
Regarding `C(=P(c1ccccc1)(c1ccccc1)c1ccccc1)[P+](c1ccccc1)(c1ccccc1)c1ccccc1.[Cl][Fe]([Cl])([Cl])[Br]`, the growth inhibition was 99% (active).
The same measure, in the same setting: the result for `COc1ccc2c(c1)CCC(N1CCCC(=O)C1)C2` (stereo not given) reads 8%.
Still for that read-out and setting: the result for `C1CCNCC1.O=C([CH-]C(=O)C(F)(F)F)c1ccc2c(c1)C(=O)c1ccccc1-2.O=C([CH-]C(=O)C(F)(F)F)c1ccc2c(c1)C(=O)c1ccccc1-2.O=C([CH-]C(=O)C(F)(F)F)c1ccc2c(c1)C(=O)c1ccccc1-2.O=C([CH-]C(=O)C(F)(F)F)c1ccc2c(c1)C(=O)c1ccccc1-2.[Eu+3]` reads 15%; that for `O=C1C(=O)C(Br)(Br)C(Br)=C1Br`, -4%; that for `CN(C)C(=S)Nc1nnc(NC23CC4CC(CC(C4)C2)C3)s1`, 15%.
On the same count and under the same terms, the result for `C[CH2][Hg]` reads 99% (active); that for `c1cc2n[pH]nc2cn1` (stereo not given), -2%.
Take `CCC[CH2][Sn]1([CH2]CCC)[O]CC(Cc2ccccc2)[O]1` (stereo not given): the growth inhibition is 54%.
Same read-out and setting: the result for `Clc1ccccc1C#[C][Hg][C]#Cc1ccccc1Cl` reads 4%; that for `CC12CCC3C(CC=C4CC(SC(=N)N)CCC43C)C1CCC2=O` (stereo not given), 21%; that for `COc1ccccc1/C=C/[N+](=O)[O-]`, 87% (active).
Still for that read-out and setting: the result for `ClC(CN1CCCCC1)C(Cl)c1ccccc1` (stereo not given) reads 5%; that for `CCC[CH2][Sn]1([CH2]CCC)[O]CC(CN2CCCCC2)[O]1` (stereo not given), 32%; that for `COC1OC(CO)C(O)C(O)[CH]1[Hg][Cl]` (stereo not given), 100% (active).
On the same count and under the same terms, the value for `ClC1=C(Cl)C2(Cl)C(Cl)CC1(Cl)C2(Cl)Cl` (stereo not given) was -3%; that for `[Hg][c]1ccccc1` was 100% (active).
As for `O=[N+]([O-])c1cccc(SC(Cl)(Cl)Cl)c1`, the growth inhibition is 31%.
The same measure, in the same setting: the value for `CC1=C(O)C(=O)C=C2C1=CC=C1[C@@]2(C)CC[C@@]2(C)[C@@H]3C[C@](C)(C(=O)O)CC[C@]3(C)CC[C@]12C` was 83% (active); that for `CCC[CH2][Sn]1([CH2]CCC)[O]C2C(O)OC(CO)C(O)C2[O]1` (stereo not given) was 82% (active).
Take `O=[As]c1ccccc1O` (stereo not given): the growth inhibition is 2%.
As to `CC[PH+](CC)CC.[Cl][Au]`, the growth inhibition was 97% (active).
